Structures can show the parent of a compound that is named as a salt. ± gives the standard deviation of the averaged measurements.
What was measured:
[1] = system: E18 rat cortical neuron-glia co-culture; test: fiber score / MBP score (myelination specific beyond OL differentiation) (ratio); higher = more myelination-specific MBP alignment; settings: treatment time: 8 days (DIV5-DIV13)
In short: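 Library compounds were applied at 1 or 5 µM in myelination medium, DIV5 to DIV13, to primary E18 rat cortical co-cultures grown at 20,000 cells/well in 96-well plates. After 4 % paraformaldehyde fixation and MBP/Olig2/DAPI immunostaining, four 10X fields per well in duplicate wells were scored. Each value is continuous MBP fiber length per Olig2+ nucleus divided by thresholded MBP area × intensity per Olig2+ nucleus.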

[2] = system: E18 rat cortical neuron-glia co-culture; test: myelination (MBP fiber length per Olig2+ nucleus), % of 1 µM DAPT response (DMSO = 0) (% of DAPT); higher = more myelination, active = 50 or more; settings: treatment time: 8 days (DIV5-DIV13)
In short: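 Library compounds at 1 or 5 µM in myelination medium were applied from DIV5 to DIV13 to papain-dissociated E18 rat cortical co-cultures seeded at 20,000 cells/well on poly-d-lysine/laminin 96-well plates. Fixed cells (4 % paraformaldehyde) were immunostained for MBP and Olig2 with DAPI, and four 10X fields were analysed in each duplicate well. Continuous straight MBP fiber length per Olig2+ nucleus was set to 0 for 0.1 % DMSO and to 100 for a 1 µM positive control.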

Row | SMILES | fiber score / MBP score ([1]; 1 µM) | fiber score / MBP score ([1]; 5 µM) | myelination ([2]; 1 µM) | myelination ([2]; 5 µM)
1 | CN(C)CCc1c[nH]c2ccc(C[C@H]3COC(=O)N3)cc12 [Zolmitriptan] | 0.791 | 0.785 | -9.2 (inactive) | -14.6 (inactive)
2 | CC1CNc2c(cccc2S(=O)(=O)N[C@@H](CCCNC(=N)N)C(=O)N2CC[C@@H](C)C[C@@H]2C(=O)O)C1 (stereo partly drawn) [Argatroban] | 0.647 | 0.566 | -43.9 (inactive) | -49.9 (inactive)
3 | CC1=C(C/C=C(\C)CCC[C@H](C)CCC[C@H](C)CCCC(C)C)C(=O)c2ccccc2C1=O [Phylloquinone] | 0.894 | 0.723 | -4.4 (inactive) | -10.2 (inactive)
4 | CC(C)NCC(O)COc1cccc2ccccc12 (stereo not drawn) [Propranolol] | 1.55 | 0.95 | 9.85 (inactive) | 1.55 (inactive)
5 | CCCc1nc(C(C)(C)O)c(C(=O)O)n1Cc1ccc(-c2ccccc2-c2nnn[nH]2)cc1 [Olmesartan] | 0.778 | 0.698 | -32.2 (inactive) | -45 (inactive)
6 | OC(Cn1cncn1)(Cn1cncn1)c1ccc(F)cc1F [Fluconazole] | 0.906 | 0.784 | 5.01 (inactive) | -19.9 (inactive)
7 | NS(=O)(=O)c1cc2c(cc1Cl)N=CNS2(=O)=O [Chlorothiazide] | 1.05 | 0.841 | 3.67 (inactive) | 6.93 (inactive)
8 | Cc1[nH]cnc1CN1CCc2c(c3ccccc3n2C)C1=O [Alosetron] | 0.768 | 0.974 | -18.2 (inactive) | -2.39 (inactive)
9 | Nc1ccc(S(=O)(=O)c2ccc(N)cc2)cc1 [Dapsone] | 0.932 | 0.925 | -3.07 (inactive) | -4.22 (inactive)
10 | OC(c1cc(C(F)(F)F)nc2c(C(F)(F)F)cccc12)C1CCCCN1 (stereo not drawn) [Mefloquine] | 0.726 | 0.574 | -11.1 (inactive) | -31.7 (inactive)
11 | O=C1Nc2ccccc2/C1=C1/Nc2ccccc2C1=O [Indirubin] | 0.896 | 0.71 | -4.48 (inactive) | -14.5 (inactive)
12 | CC(C)(C)NC[C@H](O)COc1nsnc1N1CCOCC1 [Timolol] | 0.869 | 1.02 | -4.47 (inactive) | -1.56 (inactive)
13 | O=c1[nH]c(=O)n([C@H]2C[C@H](O)[C@@H](CO)O2)cc1F [Floxuridine] | 1.49 | 1.71 | 286 | 367 (active)
14 | CC(COc1ccccc1Cc1ccccc1)N1CCCCC1 (stereo not drawn) [Benproperine] | 0.726 | 0.819 | -8.06 (inactive) | -4.27 (inactive)
15 | CC(C)C[C@H](NC(=O)[C@@H](O)[C@H](N)Cc1ccccc1)C(=O)O [Ubenimex] | 0.92 | 1.09 | -7.81 (inactive) | 1.09 (inactive)
16 | C[C@H]1[C@H](OC(=O)CCC(=O)O)O[C@@H]2O[C@@]3(C)CC[C@H]4[C@H](C)CC[C@@H]1[C@@]24OO3 [Artesunate] | 0.652 | 1.2 | -34.4 (inactive) | 189
17 | Nc1cc(N2CCCCC2)nc(N)[n+]1[O-] [Minoxidil] | 0.696 | 0.658 | -26.1 (inactive) | -24.5 (inactive)
18 | Cc1ccc(S(=O)(=O)NC(=O)NN2CCCCCC2)cc1 [Tolazamide] | 0.701 | 0.729 | -15.6 (inactive) | -16.8 (inactive)
19 | O=C(O)COCCN1CCN(C(c2ccccc2)c2ccc(Cl)cc2)CC1 (stereo not drawn) [Virlix] | 0.867 | 0.681 | -2.52 (inactive) | -8.81 (inactive)
20 | N[C@@H](C(=O)N[C@@H]1C(=O)N2C(C(=O)O)=C(Cl)CS[C@H]12)c1ccccc1 [Cefaclor] | 0.944 | 0.875 | 1.34 (inactive) | -10.6 (inactive)
21 | Cc1cccc(Nc2ccccc2C(=O)O)c1C [Mefenamic Acid] | 0.791 | 1.3 | -6.36 (inactive) | 38.7 (inactive)
22 | CC(COc1ccccc1)NC(C)C(O)c1ccc(O)cc1 (stereo not drawn) [Isoxsuprine] | 0.798 | 0.841 | -4.41 (inactive) | -2.46 (inactive)
23 | CC(CN1c2ccccc2Sc2ccccc21)N(C)C (stereo not drawn) [Promethazine] | 0.678 | 0.931 | -18.8 (inactive) | -4.26 (inactive)
24 | CCC(=O)NS(=O)(=O)c1ccc(-c2c(-c3ccccc3)noc2C)cc1 [Parecoxib] | 0.57 | 1.01 | -22.9 (inactive) | 1.22 (inactive)
25 | CN(Cc1cnc2nc(N)nc(N)c2n1)c1ccc(C(=O)N[C@@H](CCC(=O)O)C(=O)O)cc1 [Methotrexate] | 1.06 | 1.53 | -20.4 (inactive) | 195 (active)
26 | CN1C(=O)CC[C@H]1c1cccnc1 [Cotinine] | 0.604 | 0.723 | -30.3 (inactive) | -28.1 (inactive)

Row | SMILES | fiber score / MBP score ([1]; 1 µM) | fiber score / MBP score ([1]; 5 µM) | myelination ([2]; 1 µM) | myelination ([2]; 5 µM)
27 | COC(=O)Nc1nc2cc(C(=O)c3ccccc3)ccc2[nH]1 [Mebendazole] | 0.624 | 0.207 | 71.4 | -22.3 (inactive)
28 | Nc1ccc2cn[nH]c2c1 [6-Aminoindazole] | 0.529 | 0.815 | -12.7 (inactive) | -11.1 (inactive)
29 | O=C1c2c(O)cc(O)cc2OC(c2ccc(O)c(O)c2)C1O (stereo not drawn) [Taxifolin] | 0.697 | 0.943 | -33.2 (inactive) | -8.22 (inactive)
30 | CCCCC1=NC2(CCCC2)C(=O)N1Cc1ccc(-c2ccccc2-c2nnn[nH]2)cc1 [Irbesartan] | 0.679 | 0.752 | -12.8 (inactive) | -10.8 (inactive)
31 | CCOC(=O)C1=C(C)NC(C)=C(C(=O)OC)C1c1cccc([N+](=O)[O-])c1 (stereo not drawn) [Nitrendipine] | 0.92 | 1.09 | -7.81 (inactive) | 1.09 (inactive)
32 | CC(=O)O[C@]1(C(C)=O)CC[C@H]2[C@@H]3C[C@H](C)C4=CC(=O)CC[C@]4(C)[C@H]3CC[C@@]21C [Medroxyprogesterone acetate] | 1.1 | 0.549 | 0.776 (inactive) | -11.3 (inactive)
33 | CN(C)CCC=C1c2ccccc2CCc2ccccc21 [Amitriptyline] | 0.785 | 1.22 | -0.648 (inactive) | 30.2 (inactive)
34 | C[C@H]1C[C@@H]2[C@H]([C@@H](O)C[C@@]3(C)[C@H]2CC[C@]3(O)C(=O)CO)[C@@]2(C)C=CC(=O)C=C12 [Methylprednisolone] | 0.918 | 1.01 | -0.665 (inactive) | 2.01 (inactive)
35 | O=C1CN2Cc3c(ccc(Cl)c3Cl)N=C2N1 [Anagrelide hydrochloride] | 0.9 | 0.706 | -1.07 (inactive) | -10 (inactive)
36 | CCC(=O)O[C@@H]1CC(=O)O[C@H](C)C/C=C/C=C/[C@H](O)[C@H](C)C[C@H](CC=O)[C@H](O[C@@H]2O[C@H](C)[C@@H](O[C@H]3C[C@@](C)(O)[C@@H](OC(=O)CC)[C@H](C)O3)[C@H](N(C)C)[C@H]2O)[C@H]1OC [Midecamycin] | 0.757 | 1.13 | -9.01 (inactive) | 1.11 (inactive)
37 | CC(C)[N+](C)(CCOC(=O)C1c2ccccc2Oc2ccccc21)C(C)C [Propantheline] | 0.889 | 0.949 | -4.45 (inactive) | 3.32 (inactive)
38 | CN(C)CCCC1(c2ccc(F)cc2)OCc2cc(C#N)ccc21 (stereo not drawn) [Citalopram] | 0.773 ± 0.29 | 0.571 ± 0.19 | -18.2 (inactive) | -19 (inactive)
39 | Nc1nc2ccc(OC(F)(F)F)cc2s1 [Riluzole] | 0.879 | 0.478 | -26.1 (inactive) | -52.5 (inactive)
40 | CC(C[N+](C)(C)C)OC(N)=O (stereo not drawn) [Bethanechol] | 0.372 | 0.379 | -14.3 (inactive) | -14.6 (inactive)
41 | COc1cc2nc(N3CCN(C(=O)C4CCCO4)CC3)nc(N)c2cc1OC (stereo not drawn) [Terazosin] | 1.2 ± 0.17 | 1.08 ± 0.41 | 11.7 (inactive) | 2.09 (inactive)
42 | C#C[C@]1(O)CC[C@H]2[C@@H]3CCc4cc(O)ccc4[C@H]3CC[C@@]21C [Ethinyl Estradiol] | 0.608 | 0.958 | -18.3 (inactive) | 159
43 | CCCC(=O)Nc1ccc(OCC(O)CNC(C)C)c(C(C)=O)c1 (stereo not drawn) [Acebutolol] | 0.757 | 0.796 | -40.3 (inactive) | -32.5 (inactive)
44 | Oc1ccc(C2CNCCc3c2cc(O)c(O)c3Cl)cc1 (stereo not drawn) [Fenoldopam] | 0.941 | 0.611 | -10.8 (inactive) | -45 (inactive)
45 | NC(=O)c1cnccn1 [Pyrazinamide] | 0.64 | 0.862 | -16.4 (inactive) | -9.54 (inactive)
46 | Cc1ncc([N+](=O)[O-])n1CCO [Metronidazole] | 0.862 | 0.794 | -7.63 (inactive) | -10.1 (inactive)
47 | COc1cc(C(=O)NS(=O)(=O)c2ccccc2C)ccc1Cc1cn(C)c2ccc(NC(=O)OC3CCCC3)cc12 [Zafirlukast] | 0.627 | 0.714 | -12.3 (inactive) | -4.26 (inactive)
48 | CC[N+](C)(CC)CCOC(=O)C(O)(c1ccccc1)C1CCCCC1 (stereo not drawn) [Oxyphenonium] | 0.849 | 0.703 | -8.21 (inactive) | -6.58 (inactive)
49 | CC1(C)C[C@@H]1C(=O)N/C(=C\CCCCSC[C@H](N)C(=O)O)C(=O)O [Cilastatin] | 0.833 | 0.756 | -11.5 (inactive) | -15.2 (inactive)
50 | CCN(CC)CCOC(=O)c1ccc(N)cc1 [Procaine] | 1.09 | 1.47 | 6.68 (inactive) | 23.1 (inactive)
51 | CC(=O)OCC(=O)[C@@]12OC(C)(C)O[C@@H]1C[C@H]1[C@@H]3C[C@H](F)C4=CC(=O)C=C[C@]4(C)[C@@]3(F)[C@@H](O)C[C@@]12C [Fluocinonide] | 0.861 | 0.291 | -38 (inactive) | -66.2 (inactive)
52 | COC(=O)C1=C(C)NC(C)=C(C(=O)OC(C)C)C1c1cccc2nonc12 (stereo not drawn) [Isradipine] | 0.618 | 0.922 | -16.2 (inactive) | 34.9 (inactive)

Source: the supplement of paper PMC4840960
